Assay results: the supplement of paper PMC10849652
The full data set covers some 8,800 targets. This sample favours those with a hit. About 0.5% of all pairs of compound and target were hits. A number with no mark means an inactive call.

Columns and labels:
Assay in all cases: log2 fold change, soluble protein after heating vs DMSO (PISA); higher = thermal stabilisation; K562 lysate, 10 uM; active = over 0.2 and 3.5 SD of the protein, either way, in both replicates (recomputed)
[1] = compound: C/C(=N\NC(=O)C1=CC(=CC=C1)S(=O)(=O)N2CCOCC2)/C3=C(C=CC(=C3)Cl)O
Method in brief: (§1)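 Thermal stability, expressed as log-two fold change relative to solvent controls, is given from duplicates. Crude K562 extract in PBS pH 7.4 with 1 mM MgCl2, at 1 mg/mL protein, was treated with 10 μM compound for 30 min and heated in aliquots for 3 min across 48°C-58°C. After pooling, adjustment to 0.5% NP-40 at 4°C and centrifugation at 21,000xg for 90 min, supernatant protein was measured by TMTpro 16plex LC-MS/MS with channel sums equalised.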

[2] = compound: C1=CC2=C(C=CC(=C2)/C=C\3/C(=O)NC(=NCC4=CC=CS4)S3)N=C1
Method in brief: as §1

[3] = compound: C1=CC=C2C(=C1)C3=NNC4=CC=CC(=C43)C2=O
Method in brief: as §1

[4] = compound: C1CCN(C1)C(=O)NC2=CC=CC(=C2)NC3=NC=C(C(=N3)NCCC4=CN=CN4)Br
Method in brief: as §1

[5] = compound: C1CN(CCC1(CC2=CC=C(C=C2)Cl)N)C3=NC=NC4=C3C=CN4
Method in brief: as §1

[6] = compound: CC(=O)c1cnc2ccc(-c3cc(Cl)c(O)c(Cl)c3)nc2c1N[C@H]1CC[C@H](CN(C)C)CC1
Method in brief: as §1

[7] = compound: CC1=C(C2=C(C=C1)C(=O)C3=CC=CC=C3N2CCCN)C
Method in brief: as §1

[8] = compound: CC1=C(C=C(C=C1)NC(=O)C2=CC(=CC=C2)C(C)(C)C#N)NC3=CC4=C(C=C3)N=CN(C4=O)C
Method in brief: as §1

[9] = compound: CC1=CC=C(C=C1)SC2=C3C=C(SC3=CN=C2)C(=O)N
Method in brief: as §1

[10] = compound: C1=CC2=NC=CN=C2C=C1/C=C/3\C(=O)NC(=O)S3
Method in brief: as §1

[11] = compound: C1=CC=C(C=C1)C2=NC(=C(N2)C3=CC=NC=C3)C4=CC(=C(C=C4)Cl)O
Method in brief: as §1

IRAK-1-4 Inhibitor I = compound: C1COCCN1CCN2C3=CC=CC=C3N=C2NC(=O)C4=CC(=CC=C4)[N+](=O)[O-] [IRAK-1-4 Inhibitor I]
Method in brief: as §1

ibrutinib = compound: C=CC(=O)N1CCC[C@@H](n2nc(-c3ccc(Oc4ccccc4)cc3)c3c(N)ncnc32)C1 [ibrutinib]
Method in brief: as §1

ralimetinib = compound: CC(C)(C)Cn1c(N)nc2ccc(-c3[nH]c(C(C)(C)C)nc3-c3ccc(F)cc3)nc21 [ralimetinib]
Method in brief: as §1

[12] = compound: CC(C)(O)CC(=O)NCCn1ccc2ncnc(Nc3ccc(Oc4cccc(C(F)(F)F)c4)c(Cl)c3)c21
Method in brief: as §1

[13] = compound: CC1=C(C=C(C=C1)NC(=O)C2=CC(=CC=C2)N(C)C)NC(=O)C3=CC=C(C=C3)O
Method in brief: as §1

[14] = compound: CC1=C(C(CC(=O)N1)C2=CC=C(C=C2)C(F)(F)F)C(=O)NC3=C(C=C4C(=C3)C=NN4)F
Method in brief: as §1

erlotinib = compound: C#Cc1cccc(Nc2ncnc3cc(OCCOC)c(OCCOC)cc23)c1 [erlotinib]
Method in brief: as §1

[15] = compound: C1=CC(=CC=C1C2=NC3=C(N2)C=C(C=C3)C(=O)N)OC4=CC=C(C=C4)Cl
Method in brief: as §1

[16] = compound: CC(C)C1=C2N=C(C=C(N2N=C1)NCC3=CC=CC=C3)NCCCCCCN
Method in brief: as §1

UniProt Q24JP5, sequence (Q24JP5 whole entry, looked up): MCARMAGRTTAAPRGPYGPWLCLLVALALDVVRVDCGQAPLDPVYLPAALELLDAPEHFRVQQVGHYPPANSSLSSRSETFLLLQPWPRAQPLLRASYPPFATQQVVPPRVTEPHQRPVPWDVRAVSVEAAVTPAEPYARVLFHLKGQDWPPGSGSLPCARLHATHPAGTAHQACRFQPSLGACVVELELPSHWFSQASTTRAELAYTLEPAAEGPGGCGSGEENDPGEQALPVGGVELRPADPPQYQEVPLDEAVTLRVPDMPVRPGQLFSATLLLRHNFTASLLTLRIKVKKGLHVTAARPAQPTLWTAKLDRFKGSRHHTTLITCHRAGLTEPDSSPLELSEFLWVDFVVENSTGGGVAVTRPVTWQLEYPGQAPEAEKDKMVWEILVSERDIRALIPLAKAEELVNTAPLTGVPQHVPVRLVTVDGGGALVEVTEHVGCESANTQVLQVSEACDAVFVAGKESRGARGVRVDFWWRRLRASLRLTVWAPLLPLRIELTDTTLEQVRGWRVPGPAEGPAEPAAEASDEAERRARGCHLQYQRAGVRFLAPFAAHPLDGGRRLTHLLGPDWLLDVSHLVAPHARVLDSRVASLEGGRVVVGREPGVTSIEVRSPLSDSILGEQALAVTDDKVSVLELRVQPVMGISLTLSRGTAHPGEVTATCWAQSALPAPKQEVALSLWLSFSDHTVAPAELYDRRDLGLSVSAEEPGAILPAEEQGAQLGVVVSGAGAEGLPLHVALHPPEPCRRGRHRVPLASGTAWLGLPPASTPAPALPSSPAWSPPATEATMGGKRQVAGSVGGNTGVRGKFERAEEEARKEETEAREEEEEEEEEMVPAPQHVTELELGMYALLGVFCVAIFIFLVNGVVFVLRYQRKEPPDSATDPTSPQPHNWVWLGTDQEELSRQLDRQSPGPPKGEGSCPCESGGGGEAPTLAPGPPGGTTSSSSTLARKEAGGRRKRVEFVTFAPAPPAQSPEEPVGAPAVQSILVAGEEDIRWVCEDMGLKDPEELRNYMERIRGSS
UniProt P42680, sequence (P42680 whole entry, looked up): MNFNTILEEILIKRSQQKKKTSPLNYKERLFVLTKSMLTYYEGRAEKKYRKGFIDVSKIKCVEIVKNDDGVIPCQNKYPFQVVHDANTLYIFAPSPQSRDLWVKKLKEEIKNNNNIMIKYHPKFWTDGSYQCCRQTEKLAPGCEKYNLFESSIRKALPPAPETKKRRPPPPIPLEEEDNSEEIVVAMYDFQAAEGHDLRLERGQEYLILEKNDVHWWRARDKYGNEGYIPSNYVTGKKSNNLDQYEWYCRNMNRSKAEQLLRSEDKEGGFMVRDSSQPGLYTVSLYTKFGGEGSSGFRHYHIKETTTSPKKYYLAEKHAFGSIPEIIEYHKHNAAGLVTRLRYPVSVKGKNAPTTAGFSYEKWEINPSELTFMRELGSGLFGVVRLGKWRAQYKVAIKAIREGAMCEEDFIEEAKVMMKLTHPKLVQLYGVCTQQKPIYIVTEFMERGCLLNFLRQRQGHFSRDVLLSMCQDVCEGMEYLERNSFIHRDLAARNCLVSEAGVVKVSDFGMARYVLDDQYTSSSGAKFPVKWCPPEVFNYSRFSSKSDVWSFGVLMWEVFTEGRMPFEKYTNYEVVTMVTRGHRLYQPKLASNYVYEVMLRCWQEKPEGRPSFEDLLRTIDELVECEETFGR
UniProt Q04726, sequence (Q04726 whole entry, looked up): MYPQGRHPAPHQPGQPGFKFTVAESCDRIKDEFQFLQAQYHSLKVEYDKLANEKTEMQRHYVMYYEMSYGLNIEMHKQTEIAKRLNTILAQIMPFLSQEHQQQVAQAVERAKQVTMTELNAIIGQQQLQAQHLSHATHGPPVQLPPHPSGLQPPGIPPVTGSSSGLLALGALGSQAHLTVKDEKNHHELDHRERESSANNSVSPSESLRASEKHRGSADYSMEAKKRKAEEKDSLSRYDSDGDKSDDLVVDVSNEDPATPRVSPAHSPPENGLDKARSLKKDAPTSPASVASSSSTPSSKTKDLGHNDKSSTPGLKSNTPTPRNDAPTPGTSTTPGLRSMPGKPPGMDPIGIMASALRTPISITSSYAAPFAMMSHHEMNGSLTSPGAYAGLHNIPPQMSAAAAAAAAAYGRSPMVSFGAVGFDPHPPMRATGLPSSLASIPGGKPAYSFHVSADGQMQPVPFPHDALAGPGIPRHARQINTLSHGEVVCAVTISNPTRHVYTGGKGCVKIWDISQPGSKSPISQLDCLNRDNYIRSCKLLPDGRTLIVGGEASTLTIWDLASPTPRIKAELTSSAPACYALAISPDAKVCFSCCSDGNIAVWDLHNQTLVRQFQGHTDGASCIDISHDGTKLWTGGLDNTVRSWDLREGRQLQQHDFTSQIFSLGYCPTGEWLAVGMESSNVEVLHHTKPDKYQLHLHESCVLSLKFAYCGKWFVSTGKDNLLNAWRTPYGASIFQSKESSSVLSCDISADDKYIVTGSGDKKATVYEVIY
UniProt Q14157, sequence (Q14157 whole entry, looked up): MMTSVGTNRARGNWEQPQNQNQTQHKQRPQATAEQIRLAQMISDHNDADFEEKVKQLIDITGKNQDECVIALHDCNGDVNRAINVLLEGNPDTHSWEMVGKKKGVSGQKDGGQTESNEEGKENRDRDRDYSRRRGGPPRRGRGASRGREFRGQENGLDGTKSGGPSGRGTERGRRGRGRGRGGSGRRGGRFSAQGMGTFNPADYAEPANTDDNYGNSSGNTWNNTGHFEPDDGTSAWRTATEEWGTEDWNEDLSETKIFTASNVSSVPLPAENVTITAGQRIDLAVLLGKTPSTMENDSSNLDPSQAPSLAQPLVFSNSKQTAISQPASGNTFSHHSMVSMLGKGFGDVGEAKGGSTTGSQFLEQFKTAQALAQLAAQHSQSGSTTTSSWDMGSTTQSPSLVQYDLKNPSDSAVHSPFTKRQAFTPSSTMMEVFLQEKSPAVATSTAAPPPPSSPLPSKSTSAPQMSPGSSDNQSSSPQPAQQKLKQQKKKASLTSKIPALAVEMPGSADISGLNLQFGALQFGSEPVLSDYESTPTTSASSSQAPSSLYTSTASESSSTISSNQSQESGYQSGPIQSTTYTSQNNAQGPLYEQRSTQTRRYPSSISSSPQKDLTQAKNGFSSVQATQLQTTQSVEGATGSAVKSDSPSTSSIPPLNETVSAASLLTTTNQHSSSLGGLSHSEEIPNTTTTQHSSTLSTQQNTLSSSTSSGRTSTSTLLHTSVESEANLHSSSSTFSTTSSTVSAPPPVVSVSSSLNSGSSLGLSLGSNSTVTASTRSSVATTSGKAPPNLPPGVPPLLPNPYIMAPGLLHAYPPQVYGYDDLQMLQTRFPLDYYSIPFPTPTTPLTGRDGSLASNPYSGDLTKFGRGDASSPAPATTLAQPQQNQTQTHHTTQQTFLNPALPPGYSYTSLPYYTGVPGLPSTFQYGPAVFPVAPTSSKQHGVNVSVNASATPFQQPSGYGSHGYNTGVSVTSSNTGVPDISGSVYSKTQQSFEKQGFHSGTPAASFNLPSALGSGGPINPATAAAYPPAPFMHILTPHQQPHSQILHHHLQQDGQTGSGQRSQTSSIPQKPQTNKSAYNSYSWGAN
UniProt O75382, sequence (O75382 whole entry, looked up): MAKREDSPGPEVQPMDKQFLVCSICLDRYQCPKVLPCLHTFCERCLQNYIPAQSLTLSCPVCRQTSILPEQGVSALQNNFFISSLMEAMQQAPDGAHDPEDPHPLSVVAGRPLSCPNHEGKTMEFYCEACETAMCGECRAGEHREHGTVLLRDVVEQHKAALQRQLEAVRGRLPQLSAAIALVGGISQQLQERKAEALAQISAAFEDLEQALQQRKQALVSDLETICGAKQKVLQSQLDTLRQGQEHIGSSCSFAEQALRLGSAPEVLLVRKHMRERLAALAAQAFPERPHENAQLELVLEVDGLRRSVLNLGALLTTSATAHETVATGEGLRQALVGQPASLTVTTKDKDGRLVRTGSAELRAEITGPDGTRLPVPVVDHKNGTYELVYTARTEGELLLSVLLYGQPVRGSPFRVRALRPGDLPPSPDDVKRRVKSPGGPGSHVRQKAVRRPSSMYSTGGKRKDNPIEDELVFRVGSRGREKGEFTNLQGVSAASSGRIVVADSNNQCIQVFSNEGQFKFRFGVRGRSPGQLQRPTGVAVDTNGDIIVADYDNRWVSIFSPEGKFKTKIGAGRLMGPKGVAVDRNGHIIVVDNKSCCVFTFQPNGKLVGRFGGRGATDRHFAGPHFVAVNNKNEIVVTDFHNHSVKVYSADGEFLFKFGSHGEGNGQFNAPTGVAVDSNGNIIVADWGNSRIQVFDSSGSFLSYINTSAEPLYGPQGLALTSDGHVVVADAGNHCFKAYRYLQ
UniProt P62328, sequence (P62328 whole entry, looked up): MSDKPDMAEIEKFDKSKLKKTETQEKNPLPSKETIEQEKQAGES
UniProt P04350, sequence (P04350 whole entry, looked up): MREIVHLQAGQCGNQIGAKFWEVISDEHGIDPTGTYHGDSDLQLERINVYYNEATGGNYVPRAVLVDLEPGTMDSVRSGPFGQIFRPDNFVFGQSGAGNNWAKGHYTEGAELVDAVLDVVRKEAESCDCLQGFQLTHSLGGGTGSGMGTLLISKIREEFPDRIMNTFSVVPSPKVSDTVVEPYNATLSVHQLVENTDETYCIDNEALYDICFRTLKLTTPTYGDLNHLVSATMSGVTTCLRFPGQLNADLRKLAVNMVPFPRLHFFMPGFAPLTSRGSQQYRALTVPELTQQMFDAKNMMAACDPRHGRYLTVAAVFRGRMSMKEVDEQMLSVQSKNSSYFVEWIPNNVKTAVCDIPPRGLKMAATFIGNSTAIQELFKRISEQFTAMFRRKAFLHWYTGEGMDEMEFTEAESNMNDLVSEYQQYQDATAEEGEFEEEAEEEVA

Target | log2 fold change [1] | log2 fold change [2] | log2 fold change [3] | log2 fold change [4] | log2 fold change [5] | log2 fold change [6] | log2 fold change [7] | log2 fold change [8] | log2 fold change [9] | log2 fold change [10] | log2 fold change [11] | log2 fold change (IRAK-1-4 Inhibitor I) | log2 fold change (ibrutinib) | log2 fold change (ralimetinib) | log2 fold change [12] | log2 fold change [13] | log2 fold change [14] | log2 fold change (erlotinib) | log2 fold change [15] | log2 fold change [16]
UBN1 (UniProt Q9NPG3) | 0.032 | -0.056 | 0.051 | 0 | -0.023 | 0.015 | 0.03 | 0.066 | 0.081 |  |  |  |  |  |  |  |  |  |  | 
UBAP2L (UniProt F8W726) | -0.074 | 0.048 | 0.168 |  |  | 0.275 |  | -0.547 (active) | -0.025 |  |  |  |  |  |  |  |  |  |  | 
THAP9 (UniProt Q9H5L6) | 0.019 | -0.015 | -0.042 | -0.092 | 0.098 | -0.061 | -0.199 | 0.234 | -0.087 | 0.01 | 0.028 | 0.145 | 0.038 | -0.168 | -0.332 | 0.017 |  |  |  | 
UBAP2 (UniProt Q5JV08) |  |  |  |  |  |  |  |  |  |  |  |  |  |  |  |  | -0.097 |  |  | 
TMEM132A isoform 2 (UniProt Q24JP5) |  |  |  | 0.042 | 0.068 | 0.676 |  | 0.05 | 0.019 |  | -0.064 | 0.101 |  | 0.065 | -0.194 | 0.015 |  | -0.031 | -0.009 | 0.03
UBAP2L isoform 1 (UniProt Q14157) |  |  |  |  |  |  |  | -0.833 (active) |  | 0.081 | -0.367 | 0.084 | -0.075 | -0.306 | -0.123 | -0.161 | 0.114 |  |  | 
TRIM3 (UniProt O75382) | 0.2 | 0.098 | 0.012 | 0 | -0.265 | -0.06 |  |  | 0.048 |  |  |  |  |  |  |  |  | 0.129 | -0.909 (active) | -0.09
TLE3 isoform 5 (UniProt Q04726) |  |  |  | -0.068 | 0.01 | -0.022 | -0.053 | 0.093 | -0.035 | 0.237 | 0.06 | -0.021 | 0.045 | -0.027 | -0.077 | 0.018 | 0.138 | 0.036 | -0.068 | -0.061
UCP2 (UniProt P55851) | 0.217 | -0.114 | -0.025 |  |  |  |  | -0.045 |  |  | 0.011 | -0.026 |  | 0.091 | -0.081 | -0.1 | 0.073 |  |  | 
TEC (UniProt P42680) | 0.092 | -0.051 | -0.048 | -0.024 | -0.038 | -0.096 |  |  | 0.143 |  |  |  |  |  |  |  | -0.023 |  |  | 
TUBB4A (UniProt P04350) |  |  |  | 0.017 | -0.001 | -0.018 | -0.086 | -0.085 | -0.068 | -0.016 | -0.066 | 0.086 | 0.007 | 0.074 | 0.039 | -0.015 | 0.009 | 0.036 | 0.015 | 0.088
TMSB4X (UniProt P62328) |  |  |  | 0.018 | 0.085 | -0.03 |  | -0.025 | -0.064 | -0.031 | 0.002 | -0.083 | 0.519 | 0 | -0.072 | 0.075 | 0.122 | 0.079 | 0.084 | 0.033
